D2 ag-1 – human D2 receptor agonism in beta-arrestin assay; P14416; DiscoveRx PathHunter D2 beta-arrestin, luminescence, 90 min; 100% = 57 uM dopamine signal; activation, % (no concentration beside the values); 360,000 tested, 0.084% active; in the data active = activation above about 40%
Target sequence (P14416 whole entry, looked up): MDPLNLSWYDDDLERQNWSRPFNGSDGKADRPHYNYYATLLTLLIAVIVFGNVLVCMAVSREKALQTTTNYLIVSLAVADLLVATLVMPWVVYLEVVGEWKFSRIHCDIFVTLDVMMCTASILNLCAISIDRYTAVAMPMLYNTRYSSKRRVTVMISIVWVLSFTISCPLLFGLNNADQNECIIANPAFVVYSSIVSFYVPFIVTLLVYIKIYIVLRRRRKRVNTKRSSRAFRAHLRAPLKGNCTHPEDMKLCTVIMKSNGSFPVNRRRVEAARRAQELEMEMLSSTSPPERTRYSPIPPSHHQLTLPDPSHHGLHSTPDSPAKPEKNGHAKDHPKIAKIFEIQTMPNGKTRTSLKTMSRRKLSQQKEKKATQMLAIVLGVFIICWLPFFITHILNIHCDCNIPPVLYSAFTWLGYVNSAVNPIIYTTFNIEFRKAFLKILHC
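Agonist mode: compounds alone added to overnight-plated D2 PathHunter cells for 90 min at 37 C, with 57 uM final dopamine (EC100) defining full response. Beta-arrestin recruitment detected by chemiluminescent reagent, read after 1 h at ambient temperature.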
D2 PAM-1 – positive allosteric modulators of human D2 dopamine receptor; P14416; DiscoveRx D2 beta-arrestin cells, luminescence, 90 min; 100% = 57 uM dopamine signal; potentiation, % (test concentration not listed); 360,000 tested, 0.23% active; in the data active = potentiation above about 50%
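PathHunter beta-arrestin assay in DiscoveRx D2 cells. Compounds were added with an EC20 of dopamine (50 nM final) for 90 min at 37 deg C. Luminescence was read 1 h after detection reagent, with 57 uM dopamine as the EC100 control.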
D2 antagonist – antagonists of human D2 dopamine receptor; P14416; HEK293 TREx D2 cells, calcium flux, dopamine EC80; inhibition, % at 10 µM; 340,000 tested, 2% active; AID 485344; in the data active = inhibition above about 30%; inactive = below that, where a call was filed; note: 0% is about no effect
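Overnight-induced (tetracycline, 30 C) HEK293 T-REx cells carrying force-coupled D2 receive a no-wash calcium dye, then compound, then EC80 dopamine at 180 s; signals are read kinetically throughout.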
D2 ag-2 – D2 dopamine receptor (human) agonism; P14416; HEK293 T-REx D2 cells, calcium flux agonist mode; activation, % at 2 µM; 340,000 tested, 0.53% active; AID 485358;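 active = activation over 3 SD above normal in the single-dose calcium agonist read, cut at about 30% in these data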; note: 0% is about no effect
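Tetracycline-induced HEK293 T-REx cells with force-coupled D2 receptor, plated overnight at 30 C, loaded with no-wash calcium dye. After a 10 s baseline, compound was pin-added and calcium flux read kinetically for 180 s; calcium rises flagged agonists.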
D2 PAM-2 – positively modulates the human D2 dopamine receptor allosterically | P14416 | potentiation, % at 10 µM | HEK293 T-REx D2, calcium flux, EC20 dopamine potentiation | AID 485347 | 340,000 tested, 0.34% active;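 active = potentiation over 3 SD above the plate norm, cut at about 30% in these data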; note: 0% is about no effect
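Using a no-wash calcium dye in inducible, force-coupled HEK293 Trex cells expressing D2, we tracked fluorescence each second for 180 s after compound, then for 180 s after EC20 dopamine to detect augmented signalling.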
* marks the source's active call; other numbers are inactive results; nt = not tested or not shown; ! = a repeat was not active. Sampled rows, rich in hits. Any-hit rate of the full collection: about 2.4%.

SMILES | D2 ag-1 | D2 PAM-1 | D2 antagonist | D2 ag-2 | D2 PAM-2
COc1ccc(C(=O)NCCSCc2cccc(Cl)c2)cc1OC | -5 | -8 | 32* | 0 | -1
COc1cccc(CSc2nc3n(n2)C(c2ccccc2C)C(C(=O)Nc2ccccc2OC)=C(C)N3)c1 (configuration not stated) | nt | nt | nt | 0 | -14
CSc1nc2ccc(NC(=O)c3cccs3)cc2s1 | 3 | -19 | nt | nt | nt
COC(=O)C(C(C)=O)C1=C/C(=N\S(=O)(=O)c2ccc(C)cc2)c2ccccc2C1=O (configuration not stated) | 8 | 50* | -4 | 1 | -4
CCc1ccc(CNC(=O)c2ccc3nc(SCc4ccc(F)cc4)n(C)c3c2)cc1 | nt | nt | nt | -1 | 7
CSc1ccc(CCNC(=O)Cn2ccc3cc(S(=O)(=O)N4CCCCCC4)ccc32)cc1 | nt | nt | nt | 1 | -2
O=c1onc(-c2ccccc2Cl)n1-c1ccccc1Cl | 40* | 58* | nt | nt | nt
CCN1CCc2c(sc(NC(=O)c3ccc(S(=O)(=O)N(CC)c4ccccc4)cc3)c2C(N)=O)C1 | 1 | -9 | 9 | 52* | -6
C=CCNc1nc(SC)nc2ccsc12 | -1 | -18 | 32* | 0 | -4
C#CC(C)(C)NS(=O)(=O)c1cc(-c2nnc(Nc3ccc(C)cc3)c3ccccc23)ccc1C | nt | nt | nt | 0 | 3
O=C(CC1SC(N2CCOCC2)=NC1=O)Nc1cc([N+](=O)[O-])ccc1Cl (configuration not stated) | -5 | -14 | 54* | 0 | -21
CC1(C)CC(=O)CC2(C1)NCC(c1ccccc1)c1c2[nH]c2ccccc12 (configuration not stated) | 0 | -7 | 31* | 4 | -5
O=C(Nc1cccnc1)c1ccc(CN2CCc3ccccc3C2)cc1 | -1 | -36 | 66* | 3 | -23
CC(=O)OCCn1c(C)[n+](CCOC(C)=O)c2cc(Cl)c(Cl)cc21 | 4 | -6 | -8 | 2 | -2
Cc1cccc(N2CCN(C(=O)Cn3c(=O)c4cccn4c4ccc(F)cc43)CC2)c1C | nt | nt | nt | -1 | -13
COc1cc2[nH]c(C(=O)NCCc3ccccc3)cc2c(OC)c1OC | -1 | -24 | 79* | -1 | -14
COc1cc(/C=N/NC(=O)c2cccc3ccccc23)cc(OC)c1O | 7 | 7 | 3 | 0 | 3
CCOC(=O)c1cc2c(=O)n3ccccc3nc2n(CCCOC)c1=NC(=O)c1c(-c2c(F)cccc2Cl)noc1C | nt | nt | nt | 0 | 6
Cc1cc(NC(=O)CSc2nnc(-c3ccccc3)o2)no1 | 1 | -3 | nt | nt | nt
Cc1ccc(C(C)C)c(OCc2nc(-c3nonc3N)no2)c1 | 1 | -6 | 33* | -1 | 6
CC1(C(=O)OCC(=O)NC(=O)NCc2ccccc2)CC1(Cl)Cl (configuration not stated) | -2 | 0 | 31* | 1 | 6
O=C(Cn1nc(N2CCN(c3ccccc3)CC2)ccc1=O)NCc1ccccc1F | nt | nt | nt | 0 | -1
Cn1nc(C(F)(F)F)c2cc(C(=O)Nc3ccc(Cl)cc3)sc21 | 2 | -37 | 64* | 1 | -25
N#Cc1ccc(C(=O)Nc2ccc3c(c2)N(C2CCCC2)C(=O)c2ccccc2S3)cc1 | nt | nt | nt | 0 | 5
O=C(Nc1ccc(NC(=O)C2CC2)nc1)c1cccnc1 | 0 | -15 | 38* | 1 | 2
SMILES | D2 ag-1 | D2 PAM-1 | D2 antagonist | D2 ag-2 | D2 PAM-2
O=C(C1=C[C@@H](c2coc3ccccc3c2=O)C[C@@H](OCCCCO)O1)N1CCOCC1 | -4 | -9 | 62* | 0 | 13
O=C(NCc1ccc(Cl)cc1)C1CCN(c2cnccn2)CC1 | -3 | -2 | 4 | -1 | -18
CCOc1ccccc1CNC(=O)CC(C)n1ccc(C)n1 (configuration not stated) | nt | nt | nt | -1 | 20
Cc1cccc(Nc2nc(N)c([N+](=O)[O-])c(N3CCCC(C)C3)n2)c1 (configuration not stated) | -8 | -28 | 13 | 1 | 18
CC(C)CNC(=S)NC1CC2CCC(C1)N2Cc1ccccc1 (configuration not stated) | -1 | -23 | 90* | 1 | -16
COc1ccc(NC(=O)C2CC(=O)N(Cc3ccc(C)cc3)C2)cc1S(=O)(=O)N1CCCCC1 (configuration not stated) | -3 | -34 | 43* | 0 | -11
CCOC(=O)c1c(C)[nH]c(C)c1S(=O)(=O)NCC1CCN(Cc2ccccc2OC)CC1 | -6 | -30 | 33* | -1 | -24
CCc1ccc(C(=O)COC(=O)C(Cc2c[nH]c3ccccc23)NC(=O)c2ccc(CC)cc2)cc1 (configuration not stated) | nt | nt | nt | 0 | 13
O=C(CN1C(=O)COc2ccccc21)NCCCN1CCc2ccccc2C1 | -1 | -24 | 58* | -1 | -30
COc1ccc(-c2nnc(NC(=O)C(C)C)s2)c(OC)c1 | -1 | -5 | 10 | 1 | 36*
CN1CCN(C(=O)C2=C[C@H](c3coc4ccccc4c3=O)C[C@H](OCCCCO)O2)CC1 | -1 | -8 | 0 | 0 | 1
COc1ccc(NC(=O)c2cc(-c3ccccc3OC)on2)cc1 | -2 | -10 | 32* | 0 | -27
COc1cccc(-c2nc3c(c(SCc4ccccc4)n2)Cc2c(CO)cnc(C)c2O3)c1 | nt | nt | nt | 1 | -4
Cc1nnc(N/N=C/c2cccc(OCc3ccc(Cl)c(Cl)c3)c2)n1N | 15 | 74* | -29 | -1 | -9
Cc1ccc(NC(=O)Cn2c(=O)n(CC(=O)NCCc3ccccc3)c(=O)c3ccccc32)cc1C | nt | nt | nt | nt | -2
CCOc1ccc(Cl)cc1C1CC(=O)Nc2cc(OC)c(OC)c(OC)c21 (configuration not stated) | nt | nt | nt | -1 | 8
CC(C)NCC(O)COc1ccc(CCOCC2CC2)cc1 (configuration not stated) | -6 | -7 | -5 | 2 | -2
CN1CCN(c2cc(-c3ccccc3)nc3cc(-c4ccc(F)cc4)nn23)CC1 | -3 | -38 | 54* | 0 | -21
CCOC(=O)c1cc2c(=O)n3ccccc3nc2n(CCCOC)c1=NC(=O)C(C)(C)C | -4 | -9 | -6 | 32* | -8
COc1ccc(C(=O)c2cn(Cc3cccc(C)c3)c3cc4c(cc3c2=O)OCO4)cc1 | nt | nt | nt | -1 | 8
CCOC(=O)c1ccc(NC(=S)N(CCCN2CCCC(C)C2)Cc2cccs2)cc1 (configuration not stated) | -3 | -28 | 40* | 3 | -32
COc1ccc(NC2=CC(=O)CC(c3ccccc3)C2)c(OC)c1 (configuration not stated) | -1 | -3 | 31* | -1 | -5
O=C(O)c1cc(-c2ccccc2)nc2ccccc12 | -7 | -4 | 40*! | -1 | 0
COc1ccc(NC(=O)COC(=O)Cn2cnc3ccccc3c2=O)cc1OC | -2 | -6 | -11 | 1 | 0
CC1Oc2ccccc2N(CC(=O)NC2CC2)C1=O (configuration not stated) | 3 | -4 | 33* | 1 | nt
CCOc1cccc(CN2CCCC(N3CCc4ccccc4C3)C2)c1O (configuration not stated) | -6 | -24 | -19 | -1 | 12
CCN(CCCc1ccccc1)CCCc1ccccc1 | -9 | -32 | 83* | 2 | -31
CCCCCn1c(=N)n(CC(O)COc2ccccc2OC)c2ccccc21 (configuration not stated) | -4 | -3 | 32*! | -1 | -10
Oc1ccccc1C1Nc2cccc3cccc(c23)N1 | 13 | 61* | -3 | 1 | 20

Bioassay records deposited in PubChem BioAssay by National Center for Advancing Translational Sciences (NCATS).
